In the library only some 3.2% were active in any assay of this set; here they are far more common.
Candida biofilm – kills Candida albicans biofilms; inhibition, % at 6 µM; C. albicans biofilm + clotrimazole, Alamar Blue; 85,000 tested, 0.14% active;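 active = inhibition above 20%; inactive = inhibition below 20%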;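 also: preformed 24 hr biofilms exposed to compound for 48 hr; 0% = biofilm without compound and 100% = blank killed by clotrimazole plus chlorhexidine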
ERa SRC1 pot – ER-alpha (human) coactivator binding potentiation. P03372. TR-FRET ERalpha-LBD/SRC-Cy5 coactivator binding, 2 h; 100 = basal binding, no effect. coactivator binding (% of control), % at 25.6 µM. 86,000 tested, 1.3% active. AID 639; in the data active = activity above about 200%;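 also: binding measured in presence of low estradiol as agonist stimulus; 0% = peptide alone without receptor and 100% = receptor with peptide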
MT1-MMP txn act – activates MT1-MMP transcription | HT1080 MT1-MMP promoter luciferase reporter, luminescence, overnight; active compounds read high | activation factor at 10 µM | 86,000 tested, 0.16% active | AID 750;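 active = activation factor of at least 2 for MT1-MMP transcription at 10 µM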
ERb SRC1 inh – blocks coactivator binding to human estrogen receptor beta; Q92731; TR-FRET ER-beta LBD / SRC1-Cy5 peptide binding; receptor agonist-loaded with 1 µM estradiol; inhibition, % at 25.6 µM; 86,000 tested, 1.3% active; AID 633;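 active = compounds whose percent inhibition of the receptor-coactivator binding signal exceeds about 50% in the single-dose screen, limit read from the data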;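 also: 0% = receptor plus peptide wells without compound and 100% = peptide-only wells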
EphB4 ephrin blk – EphB4-ephrin-B2 interaction antagonism. EphB4 LBD / TNYL-RAW-Alexa532 peptide, fluorescence polarization. inhibition, % at 7 µM. AID 720. 97,000 tested, 0.15% active. P54760;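 active = inhibition above the screen-wide mean inhibition plus 3 SD, cut at about 15% in these data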;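 also: 0% = DMSO wells and 100% = excess unlabeled TNYL-RAW peptide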
ERa coact inh – blocks coactivator binding to human estrogen receptor alpha; P03372; 86,000 tested, 1.7% active; AID 629; TR-FRET ER-alpha LBD / SRC-1 peptide, estradiol-bound; inhibition, % at 25.6 µM; in the data active = inhibition above about 50%;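 also: 0% = receptor plus peptide control and 100% = peptide only without receptor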
Starred values were filed as active, the others as inactive; x = no result given; [ ] = remark or other dose.

SMILES | Candida biofilm | ERa SRC1 pot | MT1-MMP txn act | ERb SRC1 inh | EphB4 ephrin blk | ERa coact inh
CCc1nnc(NC(=O)CSc2nnc(-c3ccc(S(=O)(=O)N4CCCC4)cc3)n2CC)s1 | -3.4 | 86.9 | 1.1 | 53.6*[fluorescence artefact?] | 1.7 | 16.1
CSc1nnc2c3cc(C)ccc3n(Cc3ccccc3)c2n1 | -0.4 | 105.1 | 1.3 | 54.3*[fluorescence artefact?] | x | 68.1*[fluorescence artefact?]
CC1(C)Cc2c(sc(NC(=O)c3ccco3)c2C(=O)O)CO1 | 5.8 | 94.0 | 1.3 | 2.2 | 0.4 | -4.5
C=CCCC(=O)Nc1nc(C)c(-c2csc(Nc3cc(OC)ccc3OC)n2)s1 | x | x | x | x | -1.1 | x
COC(=O)C1=CNC=C(C(=O)OC)C1c1ccc(C(=O)OC)cc1 | 1.3 | 126.8 | 1.2 | -4.4 | x | -13.2
COC(=O)[C@@]1(Cc2ccc(OC)cc2)[C@H]2c3cc(C(=O)N(C)C)n(CCF)c3C[C@H]2CN1C(=O)c1ccccc1 | x | x | 1.2 | x | x | x
CCOC(=O)N1CCN(C(=O)C2CCN(S(=O)(=O)CC)CC2)CC1 | 6.0 | 238.2*[fluorescence artefact?] | 0.9 | -4.0 | -2.1 | 0.3
CCS(=O)(=O)NCc1csc(-c2ccccc2)n1 | 25.1* | 90.8 | 1.4 | 30.9 | x | -1.5
CCOC(=O)c1sc2nc(CC(=O)OC)nc(NCc3ccc(Cl)cc3)c2c1C | -0.5 | 339.2*[fluorescence artefact?] | 0.9 | 7.7 | 3.5 | 36.9
Cc1ccc(Cn2nc(C)c(NC(=O)C3(C)CC3(Br)Br)c2C)cc1 (stereo not drawn) | 5.9 | 112.8 | 1.2 | -5.5 | -2.1 | -10.6
Cc1cccc(C(=O)Nc2cccc(C(=O)N3CCOCC3)c2)c1 | 3.5 | 238.6* | 1.3 | 3.0 | 1.5 | 6.7
O=C(c1ccc2ncsc2c1)N1CCN(c2ccc(O)cc2)CC1 | 7.5 | 73.6 | 1.3 | 28.1 | 5.2 | 15.9
COc1ccc(/C=N/c2oc(-c3ccccc3)cc2C#N)cc1OC | x | x | x | x | 0.7 | x
CCOC(=O)c1c(N)sn(-c2ccccc2)c1=S | 8.4 | 589.5*[fluorescence artefact?] | 1 | -2.3 | -5.8 | -5.3
Cc1sc2nc(SCC(=O)Nc3c(C)n(C)n(-c4ccccc4)c3=O)n(C)c(=O)c2c1C | 9.9 | 24.3 | 1.1 | 62.3*[fluorescence artefact?] | -2.5 | 70.0*[fluorescence artefact?]
CC(=O)N1[C@H](C)C=C[C@]1(Cc1ccccc1)C(=O)NCc1ccc(C)o1 | x | x | 1 | x | x | x
O=C(NCc1ccco1)c1cc2c(s1)CSC2 | 5.4 | 77.1 | 1.1 | 64.9* | -1.8 | 71.2*
COc1ccc(C2CC(c3cccs3)=Nc3ccccc3S2)cc1 (stereo not drawn) | 11.0 | 99.8 | 2.1* | -3.1 | -3.0 | -10.4
CCOc1ccccc1C(=O)N1CCN=C1SC | 10.8 | 90.0 | 1.5 | 86.9* | 8.8 | -2.0
CCOC(=O)C1=C(C)N(CCCC(=O)NCCn2c(-c3ccccc3)cc(C(=O)OC)c2C)C(=O)NC1c1ccc([N+](=O)[O-])cc1 (stereo not drawn) | x | x | 1.2 | x | x | x
CC(C)CC(=O)NC(=S)NCCc1ccccc1 | x | x | x | x | 15.9* | x
C=CCn1c(SCCC(=O)O)nnc1-c1cccs1 | 4.0 | 108.1 | 1.2 | -0.9 | -3.9 | -2.6
Cc1ccccc1OCC(=O)Nc1ccccc1CO | 0.0 | 107.5 | 1.1 | 6.2 | 4.9 | -1.2
CC(C)C(=O)Nc1nc(-c2ccccc2)ns1 | 4.4 | 97.9 | 2* | 1.4 | 2.7 | 5.4
CCN1C(=O)CC(C(=O)NC)SC1=Nc1cc(Cl)c(O)c(Cl)c1 (stereo not drawn) | 9.7 | 81.4 | 1.2 | 50.2*[fluorescence artefact?] | 4.6 | 31.3
SMILES | Candida biofilm | ERa SRC1 pot | MT1-MMP txn act | ERb SRC1 inh | EphB4 ephrin blk | ERa coact inh
O=C(O)C1CCCCC1C(=O)NCc1ccc(F)cc1 (stereo not drawn) | 7.2 | 93.9 | 1 | -7.6 | 3.2 | -2.3
Cc1ccc(C)n1-c1sccc1C(=O)O | 0.6 | 27.4 | 1.3 | 60.0* | -2.8 | 71.3*[fluorescence artefact?]
CCC(Oc1ccccc1)C(=O)N1CCN(C(=O)C(CC)Oc2ccccc2)CC1 (stereo not drawn) | 5.5 | 102.0 | 1.2 | -4.3 | 0.0 | -0.3
Cc1c(O)cc2n(c1=O)-c1ccccc1C2(C)C | 6.7 | 117.3 | 1.1 | -1.5 | 16.3* | -6.4
C=CCNc1nc(-c2ccc(OC)cc2OC)cs1 | 2.2 | 118.5 | 2* | 4.4 | 3.7 | 4.7
O=C(O)CC1Sc2ccccc2NC1=O (stereo not drawn) | -0.5 | 75.0 | 1.3 | 15.4 | x | -37.7
Cc1ccc2nc(N3CCN(S(=O)(=O)c4ccc(C)c(Cl)c4)CC3)c(C#N)cc2c1 | 1.9 | 243.9*[fluorescence artefact?] | 1.2 | 50.1*[fluorescence artefact?] | -9.6 | 48.0

From PubChem
